Experimental data taken from PubChem BioAssay (EPA / NIEHS).
Values joined by “and” are separate entries in the source; they are usually repeats but may differ in a detail not shown here. Equal values may be shown once. The source holds several records for some structures; these can differ, active in one and inactive in another. Active and inactive are the calls of the source. How the source made its calls: active means hit-call score of the fitted dose curve at least 0.9, where 1 is the maximum; inactive means score below 0.9.

Read-out: Eotaxin 3, CCL26 (gene 10344)
Experiment: BSK_BF4T_Eotaxin3: BioMAP Diversity Plus: BF4T Assay for Eotaxin 3 Biomarker Activity (AID 2284258)
Conditions: primary human bronchial epithelial cells with fibroblasts
In short: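 ELISA measurement of Eotaxin-3 after 24 h chemical exposure in a bronchial epithelial/dermal fibroblast co-culture, with DMSO as baseline. Parallel SRB staining (0.1% SRB after 10% TCA fixation, 560 nm) flagged overt cytotoxicity.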

Structure (SMILES)	outcome	AC50
O=C(O)C(F)(F)C(F)(F)C(F)(F)C(F)(F)C(F)(F)C(F)(F)C(F)(F)C(F)(F)C(F)(F)C(F)(F)C(F)(F)C(F)(F)F	inactive	–
FC1CC(F)(F)C(F)(F)C1(F)F (configuration not stated)	inactive	–
O=C(O)C(F)(F)C(F)(F)C(F)F	inactive	–
O=C(O)C(F)(F)C(F)(F)OC(F)(F)F	inactive	–
O=C(O)C(F)(F)C(F)(F)C(F)(F)C(F)(F)C(F)(F)C(F)(F)C(F)(F)C(F)(F)C(F)(F)C(F)F	inactive	5.95 µM (active)
OCCCC(F)(F)C(F)(F)C(F)(F)C(F)(F)C(F)(F)C(F)(F)C(F)(F)F	inactive	52.3 µM (active)
NC(=O)C(F)(F)C(F)(F)C(F)(F)C(F)(F)F	inactive	–
Cc1ccc(S(=O)(=O)OCC(F)(F)C(F)(F)C(F)(F)C(F)(F)C(F)(F)C(F)F)cc1	inactive	–
FC(F)(F)C(F)(F)C(F)(F)N(C(F)(F)C(F)(F)C(F)(F)F)C(F)(F)C(F)(F)C(F)(F)F	inactive	–
FC(F)(F)C(F)(F)C(F)(F)C(F)(F)C(F)(F)C(F)(F)C(F)(F)I	inactive	–
O=C(O)C(F)(F)C(F)(F)C(F)(F)C(F)(F)C(F)(F)C(F)(F)C(F)(F)C(F)(F)C(F)(F)C(F)(F)C(F)(F)C(F)(F)C(F)(F)F	inactive	–
CCO[Si](CCC(F)(F)C(F)(F)C(F)(F)C(F)(F)C(F)(F)C(F)(F)F)(OCC)OCC	inactive	–
OCC(F)(F)C(F)(F)C(F)(F)C(F)F	inactive	–
OCCCC(F)(F)C(F)(F)C(F)(F)F	inactive	–
FC(F)(Br)C(F)(F)C(F)(F)C(F)(F)C(F)(F)C(F)(F)Br	inactive	–
COC(=O)CCC(F)(F)C(F)(F)C(F)(F)C(F)(F)F	inactive	–
FC(F)(I)C(F)(F)C(F)(F)C(F)(F)I	inactive	57.1 µM (active) and 50.6 µM (active)
C=C(C)C(=O)OCC(F)(F)C(F)(F)C(F)(F)F	inactive	–

Structure (SMILES)	outcome	AC50
O=C(O)C(F)(F)C(F)(F)F	inactive	–
N=C(N)C(F)(F)C(F)(F)C(F)(F)C(F)(F)C(F)(F)C(F)(F)C(F)(F)F	inactive	38.9 µM (active)
FC(F)(F)C(F)(F)C(F)(F)C(F)(F)C(F)(F)C(F)(F)C(F)(F)C(F)(F)CCS	inactive	–
O=C(O)C=C(C(F)(F)F)C(F)(F)F	inactive	10.8 µM (active)
FC(F)(F)C(F)(F)C(F)(F)CI	inactive	–
CC(C)(C)C(=O)CC(=O)C(F)(F)C(F)(F)C(F)(F)F	inactive	–
FC(F)(F)C(F)(F)C(F)(F)C(F)(F)C(F)(F)C(F)(F)C(F)(F)Br	inactive	–
FC(F)(F)C(F)(F)C(F)(F)C(F)(F)C(F)(F)CCI	inactive	38.6 µM (active)
O=C(O)C(F)(F)C(F)(F)C(F)(F)C(F)(F)C(F)(F)C(F)(F)C(F)(F)C(F)(F)Cl	–	8.26 µM (active) and 1.05 µM (active)
O=P(O)(O)OCCC(F)(F)C(F)(F)C(F)(F)C(F)(F)C(F)(F)C(F)(F)F	inactive	–
FC(F)(F)C(F)(F)C(F)(F)C(F)(F)C(F)(F)C(F)(F)CCS	inactive	–
FC(F)(F)C(F)(F)C(F)(F)C(F)(F)CCI	inactive	–
C=CC(F)(F)C(F)(F)C(F)(F)C(F)(F)C(F)(F)C(F)(F)C(F)(F)C(F)(F)C=C	inactive	–
CCCCCCCCC(F)(F)C(F)(F)C(F)(F)C(F)(F)C(F)(F)C(F)(F)F	inactive	–
C=C(C)C(=O)OCC(F)(F)C(F)(F)C(F)(F)C(F)(F)C(F)(F)C(F)(F)C(F)(F)F	inactive	–
O=C(Cl)C(F)(F)C(F)(F)C(F)(F)C(F)(F)C(F)(F)C(F)(F)C(F)(F)C(F)(F)F	–	41.7 µM (active) and 39.5 µM (active) and 45.8 µM (active)
OCC(F)(F)C(F)(F)C(F)(F)F	inactive	–

Read-out: Monocyte Chemoattractant Protein-1 (MCP1), CCL2 (gene 6347)
Experiment: BSK_BF4T_MCP1: BioMAP Diversity Plus: BF4T Assay for Monocyte Chemoattractant Protein-1 (MCP1) Biomarker Activity (AID 2284259)
Conditions: primary human bronchial epithelial cells with fibroblasts
In short: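 MCP-1 ELISA readout taken 24 h after dosing in the BF4T system (bronchial epithelial cells plus dermal fibroblasts). Parallel SRB total-protein staining flagged cytotoxicity; DMSO served as baseline, positive fitting direction.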

Structure (SMILES)	outcome	AC50
O=C(O)C(F)(F)C(F)(F)C(F)(F)C(F)(F)C(F)(F)C(F)(F)C(F)(F)C(F)(F)C(F)(F)C(F)(F)C(F)(F)C(F)(F)F	inactive	–
FC1CC(F)(F)C(F)(F)C1(F)F (configuration not stated)	inactive	–
O=C(O)C(F)(F)C(F)(F)C(F)F	inactive	–
O=C(O)C(F)(F)C(F)(F)OC(F)(F)F	inactive	–
O=C(O)C(F)(F)C(F)(F)C(F)(F)C(F)(F)C(F)(F)C(F)(F)C(F)(F)C(F)(F)C(F)(F)C(F)F	–	13.3 µM (active) and 3.36 µM (active)
OCCCC(F)(F)C(F)(F)C(F)(F)C(F)(F)C(F)(F)C(F)(F)C(F)(F)F	–	38.4 µM (active) and 43.2 µM (active)
NC(=O)C(F)(F)C(F)(F)C(F)(F)C(F)(F)F	inactive	26.5 µM (active)
Cc1ccc(S(=O)(=O)OCC(F)(F)C(F)(F)C(F)(F)C(F)(F)C(F)(F)C(F)F)cc1	inactive	7.88 µM (active)
FC(F)(F)C(F)(F)C(F)(F)N(C(F)(F)C(F)(F)C(F)(F)F)C(F)(F)C(F)(F)C(F)(F)F	inactive	–
FC(F)(F)C(F)(F)C(F)(F)C(F)(F)C(F)(F)C(F)(F)C(F)(F)I	inactive	–
O=C(O)C(F)(F)C(F)(F)C(F)(F)C(F)(F)C(F)(F)C(F)(F)C(F)(F)C(F)(F)C(F)(F)C(F)(F)C(F)(F)C(F)(F)C(F)(F)F	inactive	–
CCO[Si](CCC(F)(F)C(F)(F)C(F)(F)C(F)(F)C(F)(F)C(F)(F)F)(OCC)OCC	inactive	–
OCC(F)(F)C(F)(F)C(F)(F)C(F)F	inactive	–
OCCCC(F)(F)C(F)(F)C(F)(F)F	inactive	–
FC(F)(Br)C(F)(F)C(F)(F)C(F)(F)C(F)(F)C(F)(F)Br	inactive	–
COC(=O)CCC(F)(F)C(F)(F)C(F)(F)C(F)(F)F	inactive	–
FC(F)(I)C(F)(F)C(F)(F)C(F)(F)I	–	38 µM (active) and 42.1 µM (active) and 42.5 µM (active)
C=C(C)C(=O)OCC(F)(F)C(F)(F)C(F)(F)F	inactive	–

Structure (SMILES)	outcome	AC50
O=C(O)C(F)(F)C(F)(F)F	inactive	48 µM (active)
N=C(N)C(F)(F)C(F)(F)C(F)(F)C(F)(F)C(F)(F)C(F)(F)C(F)(F)F	inactive	–
FC(F)(F)C(F)(F)C(F)(F)C(F)(F)C(F)(F)C(F)(F)C(F)(F)C(F)(F)CCS	inactive	–
O=C(O)C=C(C(F)(F)F)C(F)(F)F	inactive	–
FC(F)(F)C(F)(F)C(F)(F)CI	inactive	–
CC(C)(C)C(=O)CC(=O)C(F)(F)C(F)(F)C(F)(F)F	inactive	49.9 µM (active)
FC(F)(F)C(F)(F)C(F)(F)C(F)(F)C(F)(F)C(F)(F)C(F)(F)Br	inactive	–
FC(F)(F)C(F)(F)C(F)(F)C(F)(F)C(F)(F)CCI	inactive	–
O=C(O)C(F)(F)C(F)(F)C(F)(F)C(F)(F)C(F)(F)C(F)(F)C(F)(F)C(F)(F)Cl	–	40.4 µM (active) and 45.9 µM (active)
O=P(O)(O)OCCC(F)(F)C(F)(F)C(F)(F)C(F)(F)C(F)(F)C(F)(F)F	inactive	–
FC(F)(F)C(F)(F)C(F)(F)C(F)(F)C(F)(F)C(F)(F)CCS	inactive	–
FC(F)(F)C(F)(F)C(F)(F)C(F)(F)CCI	inactive	7.18 µM (active)
C=CC(F)(F)C(F)(F)C(F)(F)C(F)(F)C(F)(F)C(F)(F)C(F)(F)C(F)(F)C=C	inactive	–
CCCCCCCCC(F)(F)C(F)(F)C(F)(F)C(F)(F)C(F)(F)C(F)(F)F	inactive	–
C=C(C)C(=O)OCC(F)(F)C(F)(F)C(F)(F)C(F)(F)C(F)(F)C(F)(F)C(F)(F)F	inactive	–
O=C(Cl)C(F)(F)C(F)(F)C(F)(F)C(F)(F)C(F)(F)C(F)(F)C(F)(F)C(F)(F)F	inactive	45.5 µM (active)
OCC(F)(F)C(F)(F)C(F)(F)F	inactive	–
